From PubChem BioAssay (EPA / NIEHS)
Results filed as inconclusive are left out. Activity calls are given as the source filed them. The calls were made as follows, unless noted: active = hit-call score of the fitted dose curve at least 0.9, where 1 is the maximum; inactive = score below 0.9.

Key:
[1] = target: Paired box protein Pax-6 (Homo sapiens) (UniProt P26367); test: ATG_Pax6_CIS: Attagene CIS-FACTORIAL HepG2 Assay for human Paired Box 6 (PAX6) (AID 2282956); conditions: HepG2 CIS-FACTORIAL PAX6 reporter transcription, RNA readout; actives raise or lower the signal
Sequence of Paired box protein Pax-6 (Homo sapiens) (P26367 whole entry, looked up): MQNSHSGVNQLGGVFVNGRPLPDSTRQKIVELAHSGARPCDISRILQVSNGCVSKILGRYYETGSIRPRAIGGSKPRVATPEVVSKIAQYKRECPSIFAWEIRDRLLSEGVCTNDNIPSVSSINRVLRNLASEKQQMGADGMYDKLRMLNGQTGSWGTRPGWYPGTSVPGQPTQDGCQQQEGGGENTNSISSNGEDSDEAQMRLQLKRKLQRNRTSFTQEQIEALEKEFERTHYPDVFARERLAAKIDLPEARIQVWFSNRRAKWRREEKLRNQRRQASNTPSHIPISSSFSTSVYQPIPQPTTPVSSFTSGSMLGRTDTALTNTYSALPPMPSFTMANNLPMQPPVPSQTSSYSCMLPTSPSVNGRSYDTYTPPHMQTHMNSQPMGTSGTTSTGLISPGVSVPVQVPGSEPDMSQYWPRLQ
Method in brief: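 Transient MRTU transfection of HepG2 → compound exposure 24 h → TriZol RNA, oligo(dT) RT → PCR, 6-FAM primer extension, HpaI cut → capillary electrophoresis; activity fitted both directions against DMSO.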

[2] = ATG_PXRE_CIS: Attagene CIS-FACTORIAL HepG2 Assay for human Pregnane X Receptor Element (PXRE) (AID 2282957); conditions: HepG2 Attagene CIS-FACTORIAL PXRE reporter, mRNA; actives raise or lower the signal
Method in brief: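 Transfect HepG2 with MRTUs (cis promoter elements); dose chemical, incubate 24 h; isolate RNA, RT with oligo(dT), PCR, 6-FAM label, HpaI cut, CE. Gain/loss fit vs DMSO.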

[3] = ATG_PPRE_CIS: Attagene CIS-FACTORIAL HepG2 Assay for human Peroxisome Proliferator-activated Response Element (PPRE) (AID 2282958); conditions: HepG2 PPRE cis-element reporter, Attagene transcription factor profiling; actives raise or lower the signal
Method in brief: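 In this cell-based multiplex, a PPRE cis element drives a reporter sequence in transiently transfected HepG2 cells. Following 24 h treatment, labeled cDNA amplicons are sized and quantified by capillary electrophoresis, with DMSO defining baseline.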

[4] = ATG_RORE_CIS: Attagene CIS-FACTORIAL HepG2 Assay for human RAR-related Orphan Receptor Element (RORE) (AID 2282959); conditions: HepG2 Attagene cis-factorial RORE reporter, mRNA; actives raise or lower the signal
Method in brief: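 Endogenous factor activity at a cis response element is read as reporter transcript levels in HepG2 cells, 24 h post-dose. Transcripts are quantified by RT-PCR with capillary electrophoresis, and data fitted in both directions against DMSO.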

[5] = ATG_Sox_CIS: Attagene CIS-FACTORIAL HepG2 Assay for human SRY-box transcription factor (SOX) (AID 2282960); conditions: HepG2 Attagene cis-factorial SOX reporter, mRNA; actives raise or lower the signal
Method in brief: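 Measures mRNA induction of a SOX1-associated reporter in HepG2 after 24 h dosing. Fluorescently labelled RT-PCR fragments are separated by capillary electrophoresis, and gain or loss relative to DMSO control is fitted.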

[6] = target: Transcription factor Sp1 (Homo sapiens) (UniProt P08047); test: ATG_Sp1_CIS: Attagene CIS-FACTORIAL HepG2 Assay for human Specificity Protein 1 (Sp1) (AID 2282961); conditions: HepG2 Sp1 cis-reporter transcription, actives raise or lower the signal
Sequence of Transcription factor Sp1 (Homo sapiens) (P08047 whole entry, looked up): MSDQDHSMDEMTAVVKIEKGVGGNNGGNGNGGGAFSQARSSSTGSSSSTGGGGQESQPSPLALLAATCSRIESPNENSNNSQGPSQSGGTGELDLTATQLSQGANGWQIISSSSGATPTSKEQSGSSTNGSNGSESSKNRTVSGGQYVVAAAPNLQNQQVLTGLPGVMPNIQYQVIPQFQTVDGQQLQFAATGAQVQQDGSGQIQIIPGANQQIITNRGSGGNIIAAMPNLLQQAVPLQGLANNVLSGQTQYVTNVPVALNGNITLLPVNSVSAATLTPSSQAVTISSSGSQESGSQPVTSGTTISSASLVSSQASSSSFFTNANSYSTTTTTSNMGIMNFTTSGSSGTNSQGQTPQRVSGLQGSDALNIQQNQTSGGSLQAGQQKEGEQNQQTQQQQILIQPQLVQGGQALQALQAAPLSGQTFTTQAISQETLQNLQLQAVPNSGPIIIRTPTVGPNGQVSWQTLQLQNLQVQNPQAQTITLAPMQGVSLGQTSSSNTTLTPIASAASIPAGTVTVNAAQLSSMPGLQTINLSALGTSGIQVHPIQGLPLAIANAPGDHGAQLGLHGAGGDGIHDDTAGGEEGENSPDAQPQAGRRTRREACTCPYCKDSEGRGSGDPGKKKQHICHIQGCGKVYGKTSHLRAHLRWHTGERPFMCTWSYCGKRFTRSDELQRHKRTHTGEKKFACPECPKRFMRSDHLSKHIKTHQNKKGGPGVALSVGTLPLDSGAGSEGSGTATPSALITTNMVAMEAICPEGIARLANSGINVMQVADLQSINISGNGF
Method in brief: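 Cells: HepG2, transiently transfected with cis-regulated multiplexed reporters. Exposure: 24 h. Detection: reporter transcripts amplified, fluorescently labeled, restriction-digested and sized by capillary electrophoresis. Analysis: bidirectional fit relative to DMSO.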

[7] = target: Signal transducer and activator of transcription 3 (Homo sapiens) (UniProt P40763); test: ATG_STAT3_CIS: Attagene CIS-FACTORIAL HepG2 Assay for human Signal Transducer and Activator of Transcription 3 (STAT3) (AID 2282963); conditions: HepG2, Attagene cis-factorial STAT3 reporter transcription; actives raise or lower the signal
Sequence of Signal transducer and activator of transcription 3 (Homo sapiens) (P40763 whole entry, looked up): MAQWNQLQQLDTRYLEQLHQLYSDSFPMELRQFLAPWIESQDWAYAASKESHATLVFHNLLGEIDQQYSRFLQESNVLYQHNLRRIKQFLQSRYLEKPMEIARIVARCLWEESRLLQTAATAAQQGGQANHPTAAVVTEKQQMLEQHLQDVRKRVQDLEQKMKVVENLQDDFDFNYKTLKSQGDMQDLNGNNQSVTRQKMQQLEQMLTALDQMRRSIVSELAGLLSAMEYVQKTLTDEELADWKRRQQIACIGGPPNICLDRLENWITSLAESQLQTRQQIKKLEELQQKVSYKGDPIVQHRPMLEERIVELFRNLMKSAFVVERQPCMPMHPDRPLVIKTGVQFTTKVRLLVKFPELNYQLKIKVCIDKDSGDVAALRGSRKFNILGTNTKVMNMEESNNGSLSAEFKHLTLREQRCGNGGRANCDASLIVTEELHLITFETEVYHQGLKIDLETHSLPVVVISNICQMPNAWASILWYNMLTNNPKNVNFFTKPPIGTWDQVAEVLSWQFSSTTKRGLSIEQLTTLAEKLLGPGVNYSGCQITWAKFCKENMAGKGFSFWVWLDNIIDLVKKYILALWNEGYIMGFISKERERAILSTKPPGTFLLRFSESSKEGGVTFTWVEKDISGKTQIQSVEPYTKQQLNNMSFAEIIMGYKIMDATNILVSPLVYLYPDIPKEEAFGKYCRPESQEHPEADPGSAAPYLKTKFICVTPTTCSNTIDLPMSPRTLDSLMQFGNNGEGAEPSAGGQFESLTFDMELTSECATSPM
Method in brief: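 HepG2 cells transiently transfected with multiple cis-element-driven reporter units report endogenous transcription factor activity. After 24 h compound exposure, reporter mRNA is measured by RT-PCR, 6-FAM labelling, HpaI digestion and capillary electrophoresis. Fitted bidirectionally versus DMSO.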

[8] = ATG_TA_CIS: Attagene CIS-FACTORIAL HepG2 Assay for human TA Basal Promoter (AID 2282964); conditions: HepG2 Attagene CIS-factorial TA basal promoter reporter; actives raise or lower the signal
Method in brief: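 HepG2 cells transiently transfected with multiple reporter units under cis promoter elements, reporting endogenous transcription factor activity; this endpoint tracks the TA basal promoter as background control. Reporter mRNA after 24 h dosing measured by RT-PCR/capillary electrophoresis; bidirectional fits versus DMSO.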

[9] = ATG_TCF_b_cat_CIS: Attagene CIS-FACTORIAL HepG2 Assay for human T-Cell-Factor with beta-catenin (TCF/b-cat) (AID 2282965); conditions: HepG2 TCF/beta-catenin cis-reporter transcription, actives raise or lower the signal
Method in brief: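 HepG2 cells transiently transfected with cis-promoter-driven multiplexed reporter units; reporter mRNA measured 24 h after dosing by RT-PCR, FAM labelling, HpaI digestion and capillary electrophoresis. Bidirectional fitting relative to DMSO baseline.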

[10] = ATG_TAL_CIS: Attagene CIS-FACTORIAL HepG2 Assay for human TAL Basal Promoter (AID 2282966); conditions: HepG2 Attagene cis-factorial TAL promoter reporter; actives raise or lower the signal;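 also: background control endpoint measuring basal TAL promoter reporter mRNA not a specific factor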
Method in brief: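 Fluorescence of labelled reporter cDNA fragments, resolved by capillary electrophoresis, gave the readout. Human HepG2 liver cells carried transiently transfected cis-element reporter units and were treated for 24 hours; activity was fitted bidirectionally against DMSO.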

[11] = ATG_TGFb_CIS: Attagene CIS-FACTORIAL HepG2 Assay for human Transforming Growth Factor (TGF) (AID 2282967); conditions: HepG2 Attagene CIS TGFb reporter, mRNA transcription; actives raise or lower the signal
Method in brief: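 HepG2 cells transiently transfected with cis-promoter-driven multiple reporter units measure endogenous TF activity; reporter mRNA quantified at 24 h by RT-PCR, FAM labeling, HpaI digestion and capillary electrophoresis. Bidirectional fit vs DMSO.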

[12] = ATG_VDRE_CIS: Attagene CIS-FACTORIAL HepG2 Assay for human Vitamin D Receptor Element (VDRE) (AID 2282968); conditions: HepG2 VDRE cis-reporter transcription, actives raise or lower the signal
Method in brief: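 Transiently transfected HepG2 cells carrying cis-regulated reporter transcription units were exposed for 24 h. Reporter mRNA was measured by RT-PCR with fluorescent labelling and capillary electrophoresis, and fitted in both directions against DMSO.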

[13] = target: X-box-binding protein 1 (Homo sapiens) (UniProt P17861); test: ATG_Xbp1_CIS: Attagene CIS-FACTORIAL HepG2 Assay for human X-box Binding Protein 1 (XBP1) (AID 2282972); conditions: HepG2 XBP1 cis-element reporter, Attagene multiplex; actives raise or lower the signal
Sequence of X-box-binding protein 1 (Homo sapiens) (P17861 whole entry, looked up): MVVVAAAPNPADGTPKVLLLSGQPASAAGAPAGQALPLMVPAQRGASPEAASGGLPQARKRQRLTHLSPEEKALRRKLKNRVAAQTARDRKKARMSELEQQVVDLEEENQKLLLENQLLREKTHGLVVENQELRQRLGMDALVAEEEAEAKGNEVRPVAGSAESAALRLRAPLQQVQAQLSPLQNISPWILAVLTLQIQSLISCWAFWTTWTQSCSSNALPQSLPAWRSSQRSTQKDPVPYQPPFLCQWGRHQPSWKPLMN
Method in brief: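 HepG2, transient MRTU transfection (cis-promoter driven), 24 h compound exposure. Total RNA → oligo(dT) RT → PCR → 6-FAM labeling → HpaI cut → CE. Bidirectional fit vs DMSO.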

[14] = ATG_M_19_TRANS: Attagene TRANS-FACTORIAL HepG2 Assay for M19 Transcription Factor (Internal Marker) (AID 2282974; active = hit-call score of the fitted dose curve at least 0.9, where 1 is the maximum); conditions: HepG2 Attagene TRANS-FACTORIAL M19 internal marker reporter
Method in brief: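 Reporter mRNA induction was measured in transfected HepG2 cells 24 h after dosing. Endpoint fitted upward relative to DMSO and serves as a background control within the multiplexed TRANS panel.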

[15] = target: Estrogen-related receptor gamma (Homo sapiens) (UniProt P62508); test: ATG_ERRg_TRANS: Attagene TRANS-FACTORIAL HepG2 Assay for human Estrogen-Related Receptor gamma (ERRg) (AID 2282977; active = hit-call score of the fitted dose curve at least 0.9, where 1 is the maximum;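 also: hits increase reporter signal over DMSO so potencies reflect activators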); conditions: HepG2 Attagene TRANS reporter, ERRg transactivation
Sequence of Estrogen-related receptor gamma (Homo sapiens) (P62508 whole entry, looked up, the tested form may be a part): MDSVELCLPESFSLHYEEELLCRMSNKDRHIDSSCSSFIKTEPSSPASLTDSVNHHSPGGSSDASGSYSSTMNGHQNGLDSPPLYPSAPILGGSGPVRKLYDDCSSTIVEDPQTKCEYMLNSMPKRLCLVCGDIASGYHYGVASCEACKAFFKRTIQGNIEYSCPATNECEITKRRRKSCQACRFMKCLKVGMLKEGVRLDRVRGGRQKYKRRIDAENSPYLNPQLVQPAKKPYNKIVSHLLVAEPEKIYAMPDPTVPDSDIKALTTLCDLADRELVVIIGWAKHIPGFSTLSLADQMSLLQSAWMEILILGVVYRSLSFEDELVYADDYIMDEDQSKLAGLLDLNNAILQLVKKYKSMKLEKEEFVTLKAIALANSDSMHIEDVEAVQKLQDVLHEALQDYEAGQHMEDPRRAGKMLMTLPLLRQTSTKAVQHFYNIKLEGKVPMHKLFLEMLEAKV
Method in brief: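 HepG2 cells transiently transfected with multiplexed GAL4-UAS reporter units driven by chimeric NR-Gal4 proteins; 24 h exposure. Reporter mRNA quantified by RT-PCR, fluorescent labelling, HpaI digestion and capillary electrophoresis; gain of signal vs DMSO.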

[16] = ATG_SREBP_CIS: Attagene CIS-FACTORIAL HepG2 Assay for human Sterol Regulatory Element Binding (SREBP) (AID 2282962); conditions: HepG2 Attagene cis-factorial SREBP reporter, mRNA; actives raise or lower the signal
Method in brief: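 Transfected HepG2 (cis-regulated reporter library, endogenous TFs) → compound 24 h → total RNA → oligo(dT) RT → reporter-specific PCR → FAM primer extension, HpaI cut → CE fluorescence. Fit bidirectional vs DMSO.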

[17] = ATG_GAL4_TRANS: Attagene TRANS-FACTORIAL HepG2 Assay for GAL4 (Internal Marker) (AID 2282976; active = hit-call score of the fitted dose curve at least 0.9, where 1 is the maximum); conditions: HepG2 Attagene TRANS GAL4 internal marker reporter
Method in brief: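 First, HepG2 cells were transfected with reporter units under GAL4-UAS control. Next, they were treated with chemical for 24 h. Finally, RNA was reverse-transcribed, PCR-amplified, FAM-labelled and resolved by capillary electrophoresis, with induction scored against DMSO.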

[18] = target: Estrogen receptor (Homo sapiens) (UniProt P03372); test: ATG_ERa_TRANS: Attagene TRANS-FACTORIAL HepG2 Assay for human Estrogen Receptor alpha (ERa) (AID 2282970; active = hit-call score of the fitted dose curve at least 0.9, where 1 is the maximum); conditions: HepG2 Attagene TRANS ERa GAL4 reporter, mRNA
Sequence of Estrogen receptor (Homo sapiens) (P03372 whole entry, looked up, the tested form may be a part): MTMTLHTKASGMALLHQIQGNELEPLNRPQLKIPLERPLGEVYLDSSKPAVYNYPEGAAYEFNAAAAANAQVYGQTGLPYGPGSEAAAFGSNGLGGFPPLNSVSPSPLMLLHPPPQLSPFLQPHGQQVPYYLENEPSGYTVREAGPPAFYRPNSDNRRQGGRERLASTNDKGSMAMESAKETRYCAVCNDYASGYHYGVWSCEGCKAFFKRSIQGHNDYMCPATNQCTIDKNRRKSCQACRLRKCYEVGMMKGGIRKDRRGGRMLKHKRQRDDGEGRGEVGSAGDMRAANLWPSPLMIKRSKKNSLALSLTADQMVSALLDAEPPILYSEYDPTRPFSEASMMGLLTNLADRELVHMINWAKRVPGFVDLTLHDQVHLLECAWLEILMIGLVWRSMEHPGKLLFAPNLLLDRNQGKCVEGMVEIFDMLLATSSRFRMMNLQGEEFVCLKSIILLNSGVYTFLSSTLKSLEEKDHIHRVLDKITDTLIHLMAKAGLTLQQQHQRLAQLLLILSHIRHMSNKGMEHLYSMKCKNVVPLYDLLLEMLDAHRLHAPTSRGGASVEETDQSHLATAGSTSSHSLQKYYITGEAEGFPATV
Method in brief: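 Human liver HepG2, transient transfection of multiple GAL4-UAS reporter units; TRANS format (exogenous NR-Gal4 chimera). 24 h dosing. Readout: reporter mRNA, RT-PCR, 6-FAM primer extension, HpaI digest, capillary electrophoresis. Positive direction vs DMSO.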

[19] = target: Nuclear receptor subfamily 1 group I member 3 (Homo sapiens) (UniProt Q14994); test: ATG_CAR_TRANS: Attagene TRANS-FACTORIAL HepG2 Assay for human Constitutive Androstane Receptor (CAR) (AID 2282969; active = hit-call score of the fitted dose curve at least 0.9, where 1 is the maximum;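 also: activators raise reporter mRNA above DMSO so AC50 marks induction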); conditions: HepG2 Attagene TRANS-FACTORIAL CAR reporter
Sequence of Nuclear receptor subfamily 1 group I member 3 (Homo sapiens) (Q14994 whole entry, looked up, the tested form may be a part): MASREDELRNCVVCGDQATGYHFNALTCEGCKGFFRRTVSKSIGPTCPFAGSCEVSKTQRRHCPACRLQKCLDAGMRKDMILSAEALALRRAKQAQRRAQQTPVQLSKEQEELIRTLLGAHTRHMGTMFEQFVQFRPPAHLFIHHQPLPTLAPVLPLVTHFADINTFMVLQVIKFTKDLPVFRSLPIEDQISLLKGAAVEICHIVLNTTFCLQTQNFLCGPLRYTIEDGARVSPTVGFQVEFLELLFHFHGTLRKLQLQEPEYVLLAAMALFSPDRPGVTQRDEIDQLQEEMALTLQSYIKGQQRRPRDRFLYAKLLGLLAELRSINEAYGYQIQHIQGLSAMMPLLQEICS
Method in brief: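 HepG2 cells transiently transfected with GAL4-UAS reporter units; TRANS format reads activity of exogenous chimeric NR-Gal4 protein. After 24 h dosing, reporter mRNA quantified by RT-PCR, 6-FAM labelling and capillary electrophoresis; gain of signal fitted against DMSO.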

CC1(C)S[C@@H]2[C@H](NC(=O)COc3ccccc3)C(=O)N2[C@H]1C(=O)O
outcome [1]: inactive
AC50 [2]: 4.35 µM (active)
outcome [3]: inactive
outcome [4]: inactive
outcome [5]: inactive
outcome [6]: inactive
outcome [7]: inactive
outcome [8]: inactive
outcome [9]: inactive
outcome [10]: inactive
outcome [11]: inactive
outcome [12]: inactive
outcome [13]: inactive
outcome [14]: inactive
outcome [15]: inactive

CCOC(=O)NNc1nncc2ccccc12
outcome [1]: inactive
outcome [2]: inactive
outcome [3]: inactive
outcome [5]: inactive
outcome [6]: inactive
outcome [16]: inactive
outcome [7]: inactive
outcome [8]: inactive
outcome [9]: inactive
outcome [10]: inactive
outcome [11]: inactive
outcome [12]: inactive
outcome [13]: inactive
outcome [17]: inactive

Nc1ccc(-c2ccc(F)cc2)cc1
outcome [1]: inactive
AC50 [2]: 27.4 µM (active)
outcome [3]: inactive
outcome [5]: inactive
outcome [6]: inactive
outcome [16]: inactive
outcome [7]: inactive
outcome [8]: inactive
outcome [9]: inactive
outcome [10]: inactive
outcome [11]: inactive
outcome [12]: inactive
AC50 [18]: 26.9 µM (active)
outcome [13]: inactive
outcome [14]: inactive
outcome [15]: inactive

O=S1(=O)OC(c2ccc(O)cc2)(c2ccc(O)cc2)c2ccccc21
outcome [1]: inactive
AC50 [2]: 13.9 µM (active)
outcome [3]: inactive
outcome [5]: inactive
outcome [6]: inactive
outcome [16]: inactive
outcome [7]: inactive
outcome [8]: inactive
outcome [9]: inactive
outcome [10]: inactive
outcome [11]: inactive
outcome [12]: inactive
AC50 [18]: 23.2 µM (active)
outcome [15]: inactive

C=C1C2CCC(C2)C1(C)C (stereo not given)
outcome [1]: inactive
AC50 [2]: 31.4 µM (active)
outcome [3]: inactive
outcome [5]: inactive
outcome [6]: inactive
outcome [16]: inactive
outcome [7]: inactive
outcome [8]: inactive
outcome [9]: inactive
outcome [10]: inactive
outcome [11]: inactive
outcome [12]: inactive
outcome [19]: inactive
outcome [18]: inactive
outcome [14]: inactive
outcome [15]: inactive
